Only some compounds are listed: those with a hit (about 18% of all), similar ones and a draw of the others.
TGFb inhibitor – qHTS for Inhibitors of TGF-b. HepG2 CAGA-GFP TGF-b/SMAD3 reporter, GFP fluorescence, 18 h; TGF-beta stimulated, 500 pg/mL final. Potency, µM (titrated, usually from 46.1 µM), without a hit: top-dose activity, negative = inhibition, most hits filed as inhibitors. 410,000 compounds, 1.2% hits; also: potency is read from the fitted curve at half-maximal effect; % is scaled to controls: 0 for no effect and ±100 for the full control effect; nearly all actives have a fitted effect of over 65% in size
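First, reporter cells (HEPG2 CAGA-GFP) rested 2 h at 37 degrees C. Next, compounds were pinned in and TGF-beta added to 500 pg/mL final. After 18 h, GFP was imaged per cell and summed per well.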
TDP1 cell CPT – qHTS for Inhibitors of human tyrosyl-DNA phosphodiesterase 1 (TDP1): qHTS in cells in presence of CPT. chicken DT40 Tdp1-/-;hTDP1 cells + 20 nM CPT, ATP luminescence, 48 h. Potency, µM (highest dose often 46.2 µM), inactives show at the top dose activity change, negative = growth inhibition, usual class: inhibitors. 420,000 compounds, 12% hits. AID 686979, 2013; also: potency is read from the fitted curve at half-maximal effect; % is scaled to controls: 0 for no effect and ±100 for the full control effect; nearly all actives have a fitted effect of over 55% in size
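Cell growth measured by CellTiter-Glo luminescence after a minimum 48 h, 37 C compound exposure with 20 nM CPT in Tdp1-knockout DT40 cells stably expressing hTDP1, seeded 400/well; qHTS titration format.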
IL-1B inflam inh – qHTS for Inhibitors of Inflammasome Signaling: IL-1-beta AlphaLISA Primary Screen; THP-1 LPS/ATP IL-1B secretion, AlphaLISA, 16 h; active compounds read low; activity change, % at 57.5 µM; 360,000 compounds, 4.7% hits; AID 743279, 2014; in the data active = activity change below about -50%; inconclusive = mostly about -30% to -49%; also: % is scaled to controls: 0 for no effect and ±100 for the full control effect
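Secreted IL-1B measured by AlphaLISA bead assay after 16 h compound exposure of THP-1 cells; compounds (final up to 57.5 uM) added 1 h before LPS (250 ng/mL) and ATP (1.25 mM) stimulation; lower signal means less secretion.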
TDP1 cell noCPT – qHTS for Inhibitors of human tyrosyl-DNA phosphodiesterase 1 (TDP1): qHTS in cells in absence of CPT; Potency, µM (titrated, usually from 46.2 µM), inactives show at the top dose activity change, negative = growth inhibition, actives largely listed as inhibitors; AID 686978, 2013; 420,000 compounds, 15% hits; DT40 Tdp1-/- hTDP1 cells, no CPT, ATP luminescence, 48 h; also: potency is read from the fitted curve at half-maximal effect; % is scaled to controls: 0 for no effect and ±100 for the full control effect; nearly all actives have a fitted effect of over 55% in size
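Cells were dispensed at 400 per well, compounds added by pin tool, plates incubated ≥48 hr at 37 °C, then CellTiter-Glo added for 30 min at room temperature before luminescence reading. Line: DT40 Tdp1-/- complemented with hTDP1; camptothecin omitted.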
HepG2 tox – qHTS for Inhibitors of TGF-b: Cytotox Counterscreen; HepG2 CAGA-GFP viability, ATP luminescence, 18 h; Potency, µM (titrated, usually from 46.1 µM), without a hit: at the top dose activity change, negative = cytotoxicity, usual class: cytotoxic; 410,000 compounds, 0.76% hits; AID 588856, 2011; also: potency is read from the fitted curve at half-maximal effect
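CellTiter-Glo luminescence gave cytotoxicity after 18 hours at 37 degrees C. The cells were HepG2 CAGA-GFP in 1% FBS DMEM, stimulated with 500 pg/mL TGF-beta after compound addition. %Activity was normalised to no-cell wells (complete cell-killing) and DMSO (no toxicity), and curves were fitted and classified.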
TDP1 block – qHTS Assay for Inhibitors of Tyrosyl-DNA Phosphodiesterase (TDP1). recombinant TDP1, AlphaScreen DNA substrate cleavage. Potency, µM (top dose mostly 130 µM), for inactives: at the highest dose activity change, negative = inhibition, hits mostly inhibitors. 350,000 compounds, 0.28% hits. AID 485290, 2010; also: potency is read from the fitted curve at half-maximal effect; % is scaled to controls: 0 for no effect and ±100 for the full control effect; nearly all actives have a fitted effect of over 40% in size
Target sequence (Q9NUW8 whole entry, looked up): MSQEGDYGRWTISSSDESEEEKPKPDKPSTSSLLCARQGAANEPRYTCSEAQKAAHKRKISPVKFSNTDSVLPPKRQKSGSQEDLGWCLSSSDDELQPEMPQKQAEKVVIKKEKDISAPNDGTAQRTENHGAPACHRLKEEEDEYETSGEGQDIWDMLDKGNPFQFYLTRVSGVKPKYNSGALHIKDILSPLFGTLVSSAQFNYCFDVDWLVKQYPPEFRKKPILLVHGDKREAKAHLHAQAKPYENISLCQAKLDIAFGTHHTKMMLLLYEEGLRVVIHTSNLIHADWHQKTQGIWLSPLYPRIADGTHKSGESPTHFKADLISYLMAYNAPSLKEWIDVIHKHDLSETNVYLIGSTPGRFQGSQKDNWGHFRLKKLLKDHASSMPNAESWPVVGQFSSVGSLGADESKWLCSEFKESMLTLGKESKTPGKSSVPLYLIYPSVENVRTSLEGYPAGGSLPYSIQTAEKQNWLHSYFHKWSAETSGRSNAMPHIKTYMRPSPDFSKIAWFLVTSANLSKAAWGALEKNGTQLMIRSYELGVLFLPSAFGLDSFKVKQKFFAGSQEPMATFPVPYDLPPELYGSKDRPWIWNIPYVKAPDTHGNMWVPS
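Compounds were preincubated with Tdp1 (1 nM final) for 15 min at room temperature before substrate (15 nM final) started a 5 min reaction; beads (10 ug/ml final) were then added for 10 min before AlphaScreen detection.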
Starred values were filed as active, the others as inactive; i = inactive; ? = inconclusive; / = no result given; [ ] = remark or other dose. Unless noted, calls follow the shape of the dose curve; as a rule, active = well fitted curve in the direction sought with a large enough effect; inconclusive = small, poorly fitted or top-dose-only effect, or another doubt; inactive = no such curve, though single readings can be large; an effect the other way counts as inactive or inconclusive.

SMILES	TGFb inhibitor	TDP1 cell CPT	IL-1B inflam inh	TDP1 cell noCPT	HepG2 tox	TDP1 block
CC1CCN(c2ccc(NC(=O)c3ccc(Br)o3)cc2)CC1	-0.5%	2.9%	i	-4.3%	8.6%	3.3%
CCOc1ccc(N=Cc2ccc3ccccc3c2)cc1	9.1%	-15.3%	-8.8	-18.8%	-18.0%	/
O=C(c1cnn2c(C(F)(F)F)cc(-c3cccs3)nc12)N1CCCC1	-27.8%	?	0.0	-26.0%	-19.9%	/
N#CCN1CCN(CC(=O)c2ccc(Br)cc2)CC1	-11.8%	-15.4%	8.9	-4.2%	25.2%	/
Cc1cc(SCC(=O)OCC(=O)N(CCC#N)c2ccccc2)nc2ccccc12	?	-7.8%	4.4	-22.9%	-1.4%	/
COC/C=C/C1=CC2=CC(=O)C(C)(OC(=O)c3cnc4ccccc4n3)C(=O)C2=CN1Cc1ccccc1 (stereo unspecified)	11.2µM*	?	0.0	16.4µM*	-17.4%	16.4%[12.3 µM]
CCc1ccc(NC(=O)C2CCN(S(=O)(=O)c3c(C)noc3/C=C/c3cccs3)CC2)cc1	-18.9%	?	/	18.4µM*	-19.7%	-4.7%
CC(=O)c1ccc(NC(=O)Nc2sc3nc4n(c(=O)c3c2C)CCC(C)CC4)cc1 (stereo unspecified)	0.1%	5.8µM*	/	8.2µM*	-34.7%	2.0%
CC1=C(C(=O)N2CCCCCC2)CC(CC(=O)NC(c2ccccc2)c2ccccc2)C(=O)N1CCC1=CCCCC1 (stereo unspecified)	/	20.6µM*	?	16.4µM*	/	/
COc1ccc(S(=O)(=O)N2CCSC2c2ccc(OC)c(OC)c2)cc1 (stereo unspecified)	-0.8%	?	-0.6	16.4µM*	-14.9%	/
O=C(Nc1ccc(-c2nc3ccccc3o2)cc1)c1cc(-n2cnnc2)ccc1Cl	-16.4%	18.4µM*	?	?	-34.5%	7.7%[56.1 µM]
Cc1nn(C)cc1CN1CCC(n2nccc2NC(=O)CCCc2ccccc2)CC1	-14.9%	-1.9%	-2.8	2.0%	-33.3%	?
COc1cc2c(c3oc(-c4ccccc4)cc(=O)c13)C=CC(C)(C)O2	?	16.4µM*	15.6	25.9µM*	-49.4%	3.8%
CCc1nc2c(OCc3ccccc3C)cccn2c1N(C)C(=O)c1ccco1	-10.5%	?	-15.0	?	-31.2%	/
COc1ccc(Nc2cc(C(=O)NCCCN3CCN(C)CC3)c3ccccc3n2)c(OC)c1	-0.6%	?	?	23.1µM*	-32.2%	3.9%
COC(=O)c1cccc(NC(=O)CCNC(=O)c2ccc([N+](=O)[O-])cc2)c1	-61.2%	-2.3%	-2.9	-10.2%	0.6%	5.9%
CC1CCN(C(=O)c2ccc3c(Cl)c4c(nc3c2)CCCC4)CC1	-33.3%	-11.5%	-5.0	?	-13.6%	-1.2%
CSc1nc(O)cc(=O)n1-c1ccc(F)cc1	10.5%	-1.6%	-8.3	2.4%	-14.5%	-11.0%
CC1=C(C(=O)N2CCCCCC2)CC(CC(=O)NCCc2ccccn2)C(=O)N1Cc1ccc(C(C)(C)C)cc1 (stereo unspecified)	/	18.4µM*	?	16.4µM*	/	/
Cc1ccsc1C(=O)NCC(c1cccs1)N1CCOCC1 (stereo unspecified)	-2.9%	?	35.5	?	5.9%	/
O=C(CN1CCN(c2ccccc2)CC1)Nc1ccc2c(c1)OCCO2	-7.3%	-4.8%	-0.2	3.7%	41.5%	-2.9%
CC(C)Cn1cnc2c(SCc3ccccc3Cl)nc(N)nc21	12.9%	?	?	?	-23.6%	/
COc1ccc(C2N(C(=O)N3CCOCC3)CCN2S(=O)(=O)c2ccc(C)cc2)cc1 (stereo unspecified)	4.3%	-21.6%	38.5	-9.6%	2.8%	5.3%
CC(C)c1nc2sc3ccccc3c(=O)c2c(=O)n1Cc1ccccc1	-9.1%	16.4µM*	61.5	14.6µM*	-12.7%	6.3%
COc1ccc(NC(=O)CN2C(=O)C3(SCC(=O)N3c3ccccc3)c3ccccc32)cc1Cl (stereo unspecified)	-4.0%	?	/	?	-8.0%	6.3%
SMILES	TGFb inhibitor	TDP1 cell CPT	IL-1B inflam inh	TDP1 cell noCPT	HepG2 tox	TDP1 block
O=C(N/N=C/C=C/c1ccccc1)NC1CCCCC1	?	18.4µM*	-23.3	18.4µM*	-35.7%	2.6%
CCCOc1ccc(C(=O)Nc2cc3nn(-c4ccc(CC)cc4)nc3cc2C)cc1	-5.2%	0.0%	/	-23.5%	4.4%	-0.6%
O=C(COc1cc2oc(=O)c3c(c2cc1Cl)CCCC3)NCC1CCC(C(=O)O)CC1 (stereo unspecified)	-2.1%	7.1%	22.1	1.5%	3.1%	4.8%
CCOC(=O)c1cnc(-n2nc(C)cc2C)nc1NNc1nc(C)cc(C)n1	-9.3%	-4.3%	14.0	-22.6%	-0.9%	7.7%
O=C(NCC1(c2ccccc2)CCCC1)c1ccco1	-13.9%	-64.6%	-4.2	14.6µM*	-19.0%	2.6%
Cc1ccc(-c2nc(-c3cc4cccc(OCc5cccc(F)c5)c4oc3=O)no2)cc1	63.1%	14.6µM*	/	13µM*	-11.7%	1.8%
c1ccc(CCC2CCCCN2Cc2nc(-c3ccc4c(c3)OCO4)no2)nc1 (stereo unspecified)	-28.7%	16.4µM*	-27.6	20.6µM*	-20.2%	/
CO[C@H]1COC(=O)[C@@H](C)COC(=O)[C@@H](COCc2ccccc2)NC(=O)C/C=C\[C@H]1C	/	/	/	/	/	5.8%[21 µM]
COc1ccc(S(=O)(=O)N2CCOC2CNC(=O)C(=O)NCCCN2CCOCC2)cc1OC (stereo unspecified)	-22.7%	-1.2%	12.0	-12.2%	-17.0%	/
C=CCn1c(SCc2ccccc2F)nc2cc(C(=O)O)ccc2c1=O	-14.9%	1.4%	32.5	7.6%	-21.1%	3.7%
Cc1ccc(CNC(=O)C(Cc2ccccc2)NS(=O)(=O)c2ccc(Br)s2)cc1 (stereo unspecified)	?	-3.0%	-75.0*	?	-25.9%	7.9%
Cc1ccc2[nH]c3c(=O)n(CC(=O)N(CCN(C)C)Cc4ccccc4)ncc3c2c1	11.2µM*	?	/	23.1µM*	-72.1%	4.2%
COc1cc(-c2nc(-c3ccc(NC(=O)c4ccc(Br)o4)cc3)no2)cc(OC)c1OC	-12.4%	13µM*	41.5	16.4µM*	-64.9%	5.9%

High-throughput results as filed in PubChem BioAssay.
